Experimental data from PubChem BioAssay (NCATS).
Several values for one entry are separate records, joined by “and”; a condition that tells them apart may be missing. Identical values can stand only once. Results filed as inconclusive are left out. Activity calls are given as the source filed them. Calls follow the shape of the dose curve; as a rule, active = well fitted inhibition curve with a large enough effect; inconclusive = small, poorly fitted or top-dose-only effect; inactive = flat fitted curve, though single readings scatter. Where a SMILES comes first, the peptide text is derived from it. [ ]: non-standard residue; d: D form. PhLac = O=C(O)[CH](O)Cc1ccccc1; NMeV = CN[CH](C(=O)O)C(C)C

Legend:
Assay in all cases: Cytotoxic Profiling of Annotated Libraries Using Quantitative High-Throughput Screening (AID 1296008); also: nearly all actives have a fitted effect of over 60% in size
Conditions in all cases: Five cell lines viability, CellTiter-Glo ATP luminescence, 48-72 h; max response: stronger effect = lower value
CRL-7250 = normal cell line; tested on: CRL-7250
How it was run: (§1)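 Cytotoxicity was measured as CellTiter-Glo ATP luminescence, read after 10 min at room temperature. Compound treatment of the cells lasted 48 or 72 hr at 37 degrees Celsius in a qHTS format.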

HEK293 = tested on: HEK293
How it was run: as §1

HaCat = tested on: HaCat
How it was run: as §1

Measured: max response
% is scaled to controls: 0 for no effect and ±100 for the full control effect.

CC(=O)OC1C=C(C(=O)O)C2(CO)CCC(C)C(C)(CCc3ccoc3)C2C1 (centres undefined)
inactive: CRL-7250 -9.02% | HEK293 | HaCat

C[C@H]1CN(C[C@H](Cc2ccccc2)C(=O)NCC(=O)O)CC[C@@]1(C)c1cccc(O)c1
inactive: CRL-7250 -8.36% | HEK293 | HaCat

C[C@H](NCc1ccc(OCc2ccccc2F)cc1)C(N)=O
inactive: all assays above

O=C(/C=C/c1ccc(O)cc1)OC[C@H]1O[C@@H](OC(=O)/C=C/c2ccccc2)[C@H](O)[C@@H](O)[C@@H]1O
inactive: all assays above

Clc1ccc2c(c1)C1=NCCN1c1c(-c3noc(C4CC4)n3)ncn1-2
inactive: all assays above

C[C@@H]1O[C@@H](O[C@H]2[C@H](O[C@H]3[C@H](O[C@H]4CC[C@@]5(C=O)C(CC[C@]6(C)C5CC=C5C7CC(C)(C)C[C@@H](O)[C@]7(C)CC[C@]56C)C4(C)C)O[C@H](C(=O)O)[C@@H](O)[C@@H]3O)OC[C@@H](O)[C@@H]2O)[C@H](O)[C@H](O)[C@H]1O (some centres undefined)
inactive: CRL-7250 | HEK293 | HaCat -16.7%

CC(C)C(C(=O)N1CCCC1C(=O)O)N(C)C(=O)C(O)Cc1ccccc1 (centres undefined) (H-[PhLac]-[NMeV]-Pro-OH; configuration not given here)
inactive: CRL-7250 | HEK293 | HaCat -7.13%

C[C@@H]1C[C@H](O[C@@H]2O[C@H](CO[C@@H]3OC[C@](O)(CO)[C@H]3O)[C@@H](O)[C@H](O)[C@H]2O)CC(C)(C)[C@H]1/C=C/[C@@H](C)O
inactive: CRL-7250 -2.76% | HEK293 | HaCat

CNC(=O)Nc1ccc(OC)c(NC(=O)NC(=O)c2cc(F)c(F)cc2Cl)c1
inactive: CRL-7250 -5.98% | HEK293 | HaCat

CC1=C2CC3OC3(C)CCC3OC3(C)CC2OC1=O (centres undefined)
inactive: CRL-7250 -1.41% | HEK293 | HaCat -1.36%

CC(=O)Oc1cc2c(s1)CCN([C@H](C(=O)C1CC1)c1ccccc1F)C2
inactive: CRL-7250 -0.62% | HEK293 | HaCat

CC(C)=CCc1ccc(Oc2c(O)cc(C)cc2CO)c(C(=O)O)c1O
inactive: CRL-7250 -1.26% | HEK293 | HaCat

CC(=O)[C@@H]1CC[C@]2(C(=O)O)CC[C@]3(C)C(CCC4[C@@]5(C)CC[C@H](O)C(C)(C)C5CC[C@]43C)C12 (some centres undefined)
inactive: all assays above

C[C@@H]1CC[C@]2(C(=O)O[C@@H]3O[C@H](CO)[C@@H](O)[C@H](O)[C@H]3O)CC[C@]3(C)C(=CCC4[C@@]5(C)C[C@@H](O)[C@H](O)C(C)(C)C5CC[C@]43C)C2[C@]1(C)O (some centres undefined)
inactive: all assays above

CC1CCC2(NC1)OC1C(=O)C3C4CCC5CC(O[C@@H]6O[C@H](CO)[C@@H](O)[C@H](O)[C@H]6O[C@@H]6O[C@@H](C)[C@H](O)[C@@H](O)[C@H]6O)CCC5(C)C4CCC3(C)C1C2C (some centres undefined)
inactive: all assays above

C/C=C(\C)C(=O)O[C@@H]1CC2[C@@H](CC=C3C[C@@H](O[C@H]4C[C@H](OC)[C@H](O[C@H]5C[C@H](OC)[C@H](O[C@H]6C[C@H](OC)[C@H](O[C@H]7C[C@@H](OC)[C@H](O[C@@H]8O[C@H](CO)[C@@H](O)[C@H](O)[C@H]8O)[C@@H](C)O7)[C@@H](C)O6)[C@@H](C)O5)[C@@H](C)O4)CC[C@@]32C)[C@@]2(O)CC[C@H](C(C)=O)[C@@]12C (some centres undefined)
inactive: CRL-7250 2.31% | HEK293 | HaCat

CC(C)c1cc2c(c(O)c1O[C@@H]1O[C@H](CO)[C@@H](O)[C@H](O)[C@H]1O)CC1(O)CCC(O)C(C)(C)C1CC2 (some centres undefined)
inactive: all assays above

CC(C(=O)O)C1CCC2(C)C3C(=O)C=C4C(CCC(=O)C4(C)C)C3(C)CCC12C (centres undefined)
inactive: CRL-7250 0.281% | HEK293 | HaCat -2.22%

COc1ccc(C2=CC(=O)OC2Cc2ccc(O)cc2)c(O)c1 (centres undefined)
inactive: all assays above

COC1CCCC/C(C)=C/C2C=C(C)C(C)C3C(CC(C)C)NC(=O)C23C(=O)C1 (centres undefined)
inactive: all assays above

O=C(O)Cc1nn(Cc2nc3cc(C(F)(F)F)ccc3s2)c(=O)c2nccnc12
inactive: all assays above

C=C1CCC2C(OC(=O)C2(O)COC(C)=O)C2C(=C)C(O)CC12 (centres undefined)
inactive: CRL-7250 -7.9% | HEK293 | HaCat -8.75%

CC(C)=CCCC1(C)Oc2cc3c(c4c2C2C(O4)C(C)(O)CCC21)CN(C(CCC(=O)O)C(=O)O)C3=O (centres undefined)
inactive: CRL-7250 | HEK293 | HaCat -6.38%

CC(C)CC(=O)OC[C@H]1O[C@@](COC(=O)CC(C)C)(O[C@H]2O[C@H](CO)[C@@H](O)[C@H](O)[C@H]2O)[C@@H](OC(=O)CC(C)C)[C@@H]1OC(=O)CC(C)C
inactive: CRL-7250 -0.942% | HEK293 | HaCat

C[C@H]1CC[C@@]2(OC1)O[C@H]1CC3C4CC=C5C[C@H](O)C[C@@H](O[C@@H]6O[C@@H](C)[C@H](O)[C@@H](O)[C@H]6O[C@@H]6O[C@@H](C)[C@H](O)[C@@H](O)[C@H]6O)[C@]5(C)C4CC[C@]3(C)[C@H]1[C@@H]2C (some centres undefined)
inactive: CRL-7250 -7.49% | HEK293 | HaCat -9.03%

C=C1C(=O)OC2CC(C)=C(C(C)CCCO[C@@H]3O[C@H](CO)[C@@H](O)[C@H](O)[C@H]3O)C(O)C12 (some centres undefined)
inactive: CRL-7250 -0.682% | HEK293 | HaCat

CC1(C)CC[C@]2(C(=O)O)CC[C@]3(C)C(=CCC4[C@@]5(C)CC[C@H](O[C@@H]6O[C@H](C(=O)O)[C@@H](O)[C@H](O)[C@H]6O)C(C)(CO)C5CC[C@]43C)C2C1 (some centres undefined)
inactive: CRL-7250 4.13% | HEK293 | HaCat -0.619%

CN1C(=O)c2ccccc2NC(=O)[C@]12O[C@@H]2c1cccc(O)c1
inactive: CRL-7250 -2% | HEK293 | HaCat -7.54%

COc1cc(C(=O)OC[C@H]2O[C@H](O[C@@]3(CO)O[C@@H](CO)[C@H](O)[C@H]3O)[C@H](O)[C@@H](O)[C@@H]2O)ccc1O
inactive: CRL-7250 -10.5% | HEK293 | HaCat 2.76%

CCn1cc(C2=NOC(C(=O)Nc3c(C)n(C)n(-c4ccccc4)c3=O)C2)c(C)n1 (centres undefined)
inactive: CRL-7250 1.73% | HEK293 | HaCat -4.53%

CC(=O)O[C@H]1[C@H](Oc2ccccc2COC(=O)C2(O)C=CCCC2=O)O[C@H](CO)[C@@H](O)[C@@H]1O (some centres undefined)
inactive: CRL-7250 3.12% | HEK293 | HaCat 3.69%

C=C1CCC[C@]2(C)C[C@]3(O)OC(=O)C(C)=C3C[C@@H]12
inactive: all assays above

CC(=O)OC1C(O)C(C)=C(CCC(C)CC(=O)O)C2(C)CCCC(C)(C)C12 (centres undefined)
inactive: all assays above

CC1=CCC2C(C)(CO)CCCC2(C)C1CC12OC1C(O)C(CO)=CC2O (centres undefined)
inactive: CRL-7250 4.27% | HEK293 | HaCat -8.88%

CC1NC(=O)C(Cc2c[nH]c3ccccc23)NC1=O (centres undefined)
inactive: CRL-7250 2.89% | HEK293 | HaCat 2.4%

C=CC1(C)C=C2C(O)CC3C(C)(C(=O)O)CCCC3(C)C2CC1 (centres undefined)
inactive: all assays above

CC[C@H](/C=C/[C@@H](C)[C@H]1CC[C@H]2[C@@H]3CC=C4C[C@@H](O)CC[C@]4(C)[C@H]3CC[C@]12C)C(C)C
inactive: CRL-7250 -4.85% | HEK293 | HaCat 0.322%

COc1cc(/C=C/C(=O)OC2CC3CCC2(C)C3(C)C)ccc1O (centres undefined)
inactive: CRL-7250 | HEK293 | HaCat -0.121%

C=Cc1cc(O)cc2nc(-c3ccc(O)c(F)c3)oc12
inactive: CRL-7250 -4.59% | HEK293 | HaCat -8.75%

CC1=CC(=O)CC(C)(C)C1CCC(C)OC1OC(COC(=O)c2cc(O)c(O)c(O)c2)C(O)C(O)C1O (centres undefined)
inactive: CRL-7250 -1.65% | HEK293 | HaCat

Nc1ncnc2c1ncn2[C@H]1CCCO1
inactive: CRL-7250 -0.0341% | HEK293 | HaCat

COc1ncc(-c2ccc3c(Nc4cc(Oc5cc(F)cc(F)c5)cc(C(=O)O)c4)c(S(=O)(=O)NC4CC4)cnc3c2)c(OC)n1
inactive: CRL-7250 -7.5% and -5.78% | HEK293 0.563% and -20.6% | HaCat -12% and 2.17%

CC(C)(C)c1cc(CN2CCN(CC(O)c3ccc(Cl)cc3)CC2)cc(C(C)(C)C)c1O (centres undefined)
inactive: CRL-7250 -1.02% | HEK293 | HaCat

CN[C@@H]1[C@@H](O)[C@@H](O[C@@H]2[C@@H](O)[C@H](O[C@H]3O[C@H](CN)[C@@H](O)[C@H](O)[C@H]3O)[C@@H](N)C[C@H]2NC(=O)[C@@H](O)CN)OC[C@]1(C)O
inactive: CRL-7250 -2.08% | HEK293 | HaCat

C=C1CC[C@H]2[C@@H](/C=C(\C)C(=O)[C@@]3(OC(C)=O)C[C@H](C)[C@H](OC(C)=O)[C@@H]3[C@H]1OC(C)=O)C2(C)C
inactive: all assays above

C[C@@H]1O[C@@H](OC[C@H]2O[C@@H](OCCc3ccccc3)[C@H](O)[C@@H](O)[C@@H]2O)[C@H](O)[C@H](O)[C@H]1O
inactive: CRL-7250 -0.537% | HEK293 | HaCat

C=C(C)[C@@H](C)[C@H]1O[C@]23C[C@]4(CO2)C(CCC2[C@@]5(C)CC[C@H](O[C@@H]6OC[C@H](O)[C@H](O[C@@H]7O[C@H](CO)[C@@H](O)[C@H](O)[C@H]7O)[C@H]6O[C@@H]6O[C@@H](CO)[C@H](O)[C@H]6O)C(C)(C)C5CC[C@]24C)C3[C@@](C)(O)[C@@H]1OC(C)=O (some centres undefined)
inactive: CRL-7250 | HEK293 | HaCat -4.68%

CNC(=O)c1ccc2cc([C@@]3(O)CCn4cncc43)ccc2c1
inactive: CRL-7250 | HEK293 | HaCat 4.91%
